Screening data from PubChem.
EBV LMP1 NFkB = Epstein-Barr LMP1 NF-kappaB reporter inhibition; LMP1-induced NF-kappaB luciferase reporter cells, luminescence; inhibition, % at 12.5 µM; 350,000 tested, 0.69% active; AID 504558; in the data active means inhibition above about 41%;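 further: 0% = neutral control wells and 100% = reference inhibitor control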
MITF TRPM1 inh = MITF TRPM1 promoter inhibition in SK-MEL-5 cells. SK-MEL-5 TRPM1 promoter luciferase, 24 h. inhibition, % at 12.5 µM. 330,000 tested, 0.83% active;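 active means mean inhibition across replicates of 60% or more, whatever share of single replicates reaches that level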
HIF-2a inh = HIF-2a inhibition | inhibition, % at 18.8 µM | 786-0 RCC cells HIF-2a reporter, luciferase luminescence, overnight | 360,000 tested, 0.72% active;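 active means inhibition of the luminescence signal of 40% or more relative to plate controls, in a single-dose primary screen at 18.75 µM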
CF NFkB block = cystic fibrosis NF-kB activation inhibition; KKLEB NF-kB-GFP reporter, PAF-induced, GFP fluorescence overnight; 360,000 tested, 0.86% active; inhibition, % at 5 µM;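 active means at least 50% inhibition at 5 µM, scaled per plate between neutral and stimulator controls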;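 further: PAF is a Pseudomonas aeruginosa culture filtrate used as stimulus; plate controls were PAF-stimulated DMSO wells for no effect and unstimulated DMSO wells for full effect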
KKLEB cytotox = reduces viability of KKLEB cystic fibrosis airway cells; KKLEB CF airway cells viability, ATPlite luminescence, overnight; stronger effect = lower value; cells stimulated with P. aeruginosa culture filtrate; activity change (cytotoxicity), % at 5 µM; 360,000 tested, 0.36% active;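 active means corrected activity change at or below -50% at 5 µM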
Peg3 prom inh = Peg3 promoter activity inhibition. HeLa PEG-Prom luciferase reporter, luminescence, overnight. inhibition, % at 20 µM. 360,000 tested, 1.7% active;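 active means inhibition of at least 50% at 20 µM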
CF NFkB inh conf = confirmation of cystic fibrosis induced NF-kB inhibitors. shares compounds with CF NFkB block. KKLEB CF airway cells, PAF-induced NF-kB-GFP fluorescence, overnight. inhibition, % at 5 µM. 1,300 tested, 64% active. AID 602472; in the data active means inhibition above about 40%;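 further: stimulus PAF is a Pseudomonas aeruginosa filtrate and not platelet activating factor; plate controls were DMSO wells with stimulus for no effect and unstimulated DMSO wells for full effect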
Mdm2 MdmX conf = confirmation of inhibitors of human Mdm2/MdmX interaction, set 2 | shares compounds with HIF-2a inh | SaOS-2 split-luciferase Mdm2/MdmX complementation, luminescence | inhibition, % at 8 µM | 740 tested, 99% active | AID 504601;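 active means mean inhibition of the luminescence signal across two replicates at or above 26 percent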
Target sequence (O15151 whole entry, looked up): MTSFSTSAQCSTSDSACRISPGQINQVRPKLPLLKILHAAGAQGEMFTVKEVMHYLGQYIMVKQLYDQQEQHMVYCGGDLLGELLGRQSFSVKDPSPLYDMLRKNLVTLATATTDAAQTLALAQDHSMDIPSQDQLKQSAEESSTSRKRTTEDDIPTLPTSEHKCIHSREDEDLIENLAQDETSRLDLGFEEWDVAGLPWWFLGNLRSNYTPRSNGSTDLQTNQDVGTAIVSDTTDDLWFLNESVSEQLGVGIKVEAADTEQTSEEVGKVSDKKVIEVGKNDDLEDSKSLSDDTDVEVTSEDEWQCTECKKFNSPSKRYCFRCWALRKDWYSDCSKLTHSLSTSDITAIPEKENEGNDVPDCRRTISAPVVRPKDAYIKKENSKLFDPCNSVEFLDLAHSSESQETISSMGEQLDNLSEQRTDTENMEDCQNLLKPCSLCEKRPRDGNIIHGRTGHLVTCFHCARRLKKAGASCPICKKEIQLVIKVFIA
Target sequence (Q00987 whole entry, looked up): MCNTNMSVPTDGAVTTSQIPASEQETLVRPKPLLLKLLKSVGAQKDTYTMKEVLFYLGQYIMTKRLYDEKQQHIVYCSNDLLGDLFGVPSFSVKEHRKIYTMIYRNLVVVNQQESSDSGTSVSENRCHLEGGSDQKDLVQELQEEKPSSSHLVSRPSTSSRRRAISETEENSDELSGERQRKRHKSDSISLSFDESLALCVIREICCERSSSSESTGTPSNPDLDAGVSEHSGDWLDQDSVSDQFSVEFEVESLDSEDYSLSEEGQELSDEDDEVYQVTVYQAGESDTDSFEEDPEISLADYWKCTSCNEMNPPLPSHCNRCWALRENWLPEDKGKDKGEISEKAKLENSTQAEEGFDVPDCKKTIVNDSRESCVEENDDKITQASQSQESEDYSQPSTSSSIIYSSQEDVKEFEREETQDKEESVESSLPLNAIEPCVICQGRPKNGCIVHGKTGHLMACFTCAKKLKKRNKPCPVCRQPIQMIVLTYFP
HIF-2a inh conf = confirmation of HIF-2a inhibitors | shares compounds with HIF-2a inh | 786-0 RCC cells, HIF-2a luciferase reporter luminescence, overnight | AID 651580 | 1,800 tested, 56% active | inhibition, % at 18.8 µM;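 active means mean inhibition across four replicates of at least 40 percent at the single tested concentration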
HIF-1a counter = HIF-1a inhibition counter-screen for HIF-2a hits | 1,800 tested, 72% active | MiaPaCa-2 HIF-1a luciferase reporter, desferoxamine, overnight | shares compounds with HIF-2a inh | inhibition, % at 18.8 µM;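 active means mean inhibition of the reporter signal across four replicates at the single tested dose of 50% or more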
Numbers without * were called inactive; x = not tested or not shown. Shown are actives, neighbours in structure and some others; about 3% of the full set was active somewhere.

SMILES	EBV LMP1 NFkB	MITF TRPM1 inh	HIF-2a inh	CF NFkB block	KKLEB cytotox	Peg3 prom inh	CF NFkB inh conf	others
Cc1ccccc1NC(=O)Nc1nc(CN)cs1	x	x	8.3	-20.7	7.4	-2.1	x
Oc1cccc(Nc2nc(N3CCOCC3)nc(N3CCOCC3)n2)c1	-1.8	-6.7	49.5*	37.5	-27.3	6.8	x	HIF-2a inh conf=24.0;HIF-1a counter=76.5*
CC(=O)c1ccc(-c2cnc3c(NC=O)cc(-c4ccc(C(=O)NC5CC5)cc4)cn23)cc1	x	x	38.6*	56.0*	-29.5	62.8*	60.8*	HIF-2a inh conf=36.6;HIF-1a counter=94.2*
O=C(N/N=C/c1ccc([N+](=O)[O-])o1)c1ccc2c(c1)OCO2	-0.5	98.0*	56.4*	-4.6	-2.4	13.4	x	HIF-2a inh conf=52.4*;HIF-1a counter=58.6*
c1ccc2c(c1)Nc1cc3ccccc3cc1S2	-31.1	-59.8	-142.9	-0.6	9.7	-148.6	x
CNc1c(C(=O)O)ccc2c1C(=O)c1ccccc1C2=O	6.5	14.3	6.4	4.8	9.4	2.5	x
CCc1ccc([C@@H]2CC(=O)[C@@H]3CN(S(=O)(=O)c4ccccc4C)[C@H](c4ccc(Cl)cc4)C[C@@H]3N2S(=O)(=O)c2ccc(C)cc2)cc1	x	x	2.7	51.4*	-9.9	4.8	37.9
C/C(=N\NS(=O)(=O)c1ccc(C)c([N+](=O)[O-])c1)c1cccs1	-4.2	1.4	-12.5	-4.8	0.8	-15.1	x
CC(=O)Nc1cc(-c2cccc(CO)c2)cn2c(-c3ccc(F)cc3)cnc12	x	x	13.7	-12.6	1.9	-11.0	x
CN(C)CCCN(C(=O)CCS(=O)(=O)c1ccccc1)c1nc2cc3c(cc2s1)OCO3	21.9	57.9	62.5*	96.0*	-10.7	107.2*	104.1*	HIF-2a inh conf=38.1;HIF-1a counter=101.8*
Cc1nnnn1/C(=C\c1ccccc1)C(=O)OCC(=O)Nc1cccc(S(=O)(=O)N(C)C)c1	-25.4	45.9	42.1*	62.7*	-15.8	105.9*	-51.2	HIF-2a inh conf=78.7*;HIF-1a counter=21.9
CC(=O)OC1CC2(C)C(C(C)=O)CCC2C2CCC3=CC(=O)CCC3(C)C12 (configuration not stated)	-4.4	0.4	13.5	19.6	-17.5	6.6	x
Cc1ccc(NC(=O)CN2C(=O)/C(=C3\SC(=S)N(C4CCS(=O)(=O)C4)C3=O)c3ccccc32)cc1 (configuration not stated)	15.2	10.3	12.6	32.9	1.7	7.1	x
Cc1cccc(CS(=O)(=O)c2nnc([C@H](Cc3ccccc3)NC(=O)OC(C)(C)C)o2)c1	-28.0	74.9*	7.9	69.1*	-21.5	105.6*	x	Mdm2 MdmX conf=102.7*
Nc1nc(N)nc(-c2cc(O)ccc2O)n1	19.5	-1.4	-6.0	54.0*	3.8	-17.3	72.0*	Mdm2 MdmX conf=101.5*
COC(=O)c1cccc(CN2C(=O)C(C)Sc3cc(Cl)ccc32)c1 (configuration not stated)	x	x	-91.3	22.4	-25.2	-217.5	x
C=C1C(=O)C23C(O)C1CCC2C12COC3(O)C(O)C1C(C)(C)CCC2O (configuration not stated)	x	x	95.4*	81.9*	-47.6	94.0*	70.1*	HIF-2a inh conf=93.8*;HIF-1a counter=105.2*
CN(C)CCCN(C(=O)c1ccc(S(=O)(=O)N2CCc3ccccc32)cc1)c1nc2ccc(F)cc2s1	-9.5	28.8	0.2	14.7	-0.5	10.9	x
O=C(O)c1cccc(NC(=O)C2CCCO2)c1 (configuration not stated)	2.0	11.6	26.5	-7.6	-2.5	7.5	x
O=c1[nH]nnc2c1ncn2C1OC(CO)C(O)C1O (configuration not stated)	x	x	-14.9	7.7	-16.6	20.2	x
CCSc1ccc(-c2cc(NC=O)c3ncc(-c4cccc(C(=O)NCCN(C)C)c4)n3c2)cc1	x	x	92.1*	-29.6	-2.2	88.8*	x	HIF-2a inh conf=-9.3;HIF-1a counter=101.3*
Cc1cc(C(=O)Cn2ncc(Cl)c(Cl)c2=O)c(C)n1CC(F)(F)F	-45.1	43.0	94.3*	76.9*	-21.5	99.7*	-23.0	HIF-2a inh conf=-15.2;HIF-1a counter=103.3*
O=C(N/N=C/c1sc2ccccc2c1O)c1ccccc1	21.5	27.9	-163.7	2.2	-8.5	27.4	x
OCC(CO)c1cnnc2ccccc12	-1.9	-4.0	-1.7	6.3	-3.7	-2.5	x
NNC(=O)c1cc(-c2cccs2)nc2ccccc12	2.4	0.0	7.7	-15.0	-9.9	-2.1	x
SMILES	EBV LMP1 NFkB	MITF TRPM1 inh	HIF-2a inh	CF NFkB block	KKLEB cytotox	Peg3 prom inh	CF NFkB inh conf	others
Cc1ccc(/C=C/C(O)=C2/C(=O)N(C)C3(C)CC2c2ccccc2O3)cc1 (configuration not stated)	-1.1	10.5	83.3*	14.7	-3.3	39.1	x	HIF-2a inh conf=37.0;HIF-1a counter=96.8*
Cn1ncc2c(O/N=C(\N)c3ccc(C(C)(C)C)cc3)ncnc21	-58.8	80.1*	93.1*	57.9*	-43.5	112.2*	87.8*	Mdm2 MdmX conf=103.0*;HIF-2a inh conf=98.3*;HIF-1a counter=-197.5
Cc1nc(-c2cccc(NC(=O)c3cccc(S(=O)(=O)N4CCCC4)c3)c2)cs1	-5.4	-5.1	-48.2	-27.5	0.2	18.2	x
COc1cccc(OCC(O)CN2CCC(CN3C(=O)c4cccc5cccc(c45)C3=O)CC2)c1 (configuration not stated)	-7.9	1.1	15.3	6.6	-3.5	19.2	x
COc1ccc(Cl)cc1NC(=O)c1nnn(CC(=O)Nc2ccc(OC)c(OC)c2)c1N	4.6	-2.2	-0.7	50.3*	-23.9	22.0	3.5
Cn1c(N)c(C(=O)COC(=O)c2ccccc2C(=O)c2ccc(Cl)c([N+](=O)[O-])c2)c(=O)n(C)c1=O	1.7	92.0*	71.0*	65.3*	-19.4	96.2*	34.1	HIF-2a inh conf=31.9;HIF-1a counter=93.0*
CCC1C(=O)C(C)(C)C(=O)OC1c1ccc([N+](=O)[O-])cc1 (configuration not stated)	1.2	3.5	15.1	-16.5	4.3	-2.1	x
Nc1ccc(-c2nc3ccc(N)cc3o2)cc1	7.6	0.7	-64.7	-4.8	-20.9	-210.2	x
N#Cc1c(Oc2ccc3ccccc3c2)sc(C(=O)c2ccccc2)c1N	57.8*	22.2	42.5*	50.6*	-14.9	48.3	-102.5	HIF-2a inh conf=17.4;HIF-1a counter=-81.7
COc1ccc2[nH]c(=O)c3c(c2c1)OC(C)(C)C=C3	23.4	21.1	21.9	86.5*	-7.3	37.5	97.6*	Mdm2 MdmX conf=98.5*
COc1ccc2cc3c(N)nn(C(=O)c4ccc(F)cc4)c3nc2c1	37.8	-9.2	-0.9	62.6*	-4.1	-20.7	72.1*	Mdm2 MdmX conf=91.5*
Cc1ccc(S(=O)(=O)N2C[C@H]3N(C(=O)OC(C)C)N(C(=O)OC(C)C)C[C@H](OC(=O)Nc4c(C)noc4C)[C@@]3(O)C2)cc1	0.6	x	0.7	21.5	6.5	2.9	x
